Results reported in PubChem BioAssay (Tox21).
Records with an inconclusive call do not appear. A call without a number means that no potency is given here. Active and inactive are the calls of the source. Unless noted, the call rests on the fitted dose curve; in most records, active means well fitted curve in the direction sought with a large enough effect in the repeat runs; inconclusive means weak or mixed curves; inactive means no such curve, though single readings can be large; an effect the other way counts as inactive or inconclusive.

Legend:
[1] = qHTS assay to identify small molecule antagonists of the glucocorticoid receptor (GR) signaling pathway - cell viability counter screen (AID 720693); further: nearly all actives have a fitted effect of over 55% in size
[2] = qHTS assay for identifying genotoxic compounds that show differential cytotoxicity against isogenic chicken DT40 cell lines with known DNA damage response pathways - wild type cell line (AID 743012); further: nearly all actives have a fitted effect of over 60% in size
Summary of the method: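 Using parental DT40 (300 cells/well), compounds delivered in DMSO incubate 40 h at 37 C/5% CO2. CellTiter-Glo reagent then stands 30 min at room temperature, and luminescence gives cell viability.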

[3] = qHTS assay for identifying genotoxic compounds that show differential cytotoxicity against isogenic chicken DT40 cell lines with known DNA damage response pathways - Rev3 mutant cell line (AID 743014); further: nearly all actives have a fitted effect of over 55% in size
[4] = qHTS assay to identify small molecule antagonists of the androgen receptor (AR) signaling pathway - cell viability counter screen (AID 743033; further: nearly all actives have a fitted effect of over 45% in size)
[5] = qHTS assay to identify small molecule antagonists of the androgen receptor (AR) signaling pathway using the MDA cell line - cell viability counter screen (AID 743041; further: nearly all actives have a fitted effect of over 45% in size)
Summary of the method: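 R1881-driven MDA-kb2 AR-luc cells, 3,000/well, were dosed with library compounds for 16 h; cell health came from CellTiter-Fluor fluorescence in the reporter wells.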

[6] = qHTS assay to identify small molecule antagonists of the thyroid receptor (TR) signaling pathway - cell viability counter screen (AID 743064); further: nearly all actives have a fitted effect of over 50% in size
Summary of the method: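 In rat pituitary GH3.TRE-Luc reporter cells co-exposed to compound and 1 nM T3 for 23.5 h, cytotoxicity was assessed with CellTiter-Fluor in the same wells, read by fluorescence.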

[7] = qHTS assay to identify small molecule antagonists of the thyroid receptor (TR) signaling pathway (AID 743065); further: series mostly up to about 70 µM; nearly all actives have a fitted effect of over 55% in size
Summary of the method: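 Antagonism measured as loss of luciferase signal in GH3 cells stably carrying a TRE-luciferase reporter, co-treated with compound and T3 (1 nM final) for 23.5 h at 37 C. Viability was read in the same well by CellTiter-Fluor.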

[8] = system: thyroid hormone receptor (rat, GH3 cells); experiment: qHTS assay to identify small molecule agonists of the thyroid receptor (TR) signaling pathway (AID 743066; calls by dose curve)
[9] = target: Estrogen receptor (Homo sapiens) (UniProt P03372); experiment: qHTS assay to identify small molecule antagonists of the estrogen receptor alpha (ER-alpha) signaling pathway (AID 743069; active means well fitted curve in the direction sought with a large enough effect in the signal ratio in the repeat runs, not every such curve was filed as active; the % refers to the signal ratio)
Estrogen receptor (Homo sapiens), sequence (P03372 whole entry, looked up): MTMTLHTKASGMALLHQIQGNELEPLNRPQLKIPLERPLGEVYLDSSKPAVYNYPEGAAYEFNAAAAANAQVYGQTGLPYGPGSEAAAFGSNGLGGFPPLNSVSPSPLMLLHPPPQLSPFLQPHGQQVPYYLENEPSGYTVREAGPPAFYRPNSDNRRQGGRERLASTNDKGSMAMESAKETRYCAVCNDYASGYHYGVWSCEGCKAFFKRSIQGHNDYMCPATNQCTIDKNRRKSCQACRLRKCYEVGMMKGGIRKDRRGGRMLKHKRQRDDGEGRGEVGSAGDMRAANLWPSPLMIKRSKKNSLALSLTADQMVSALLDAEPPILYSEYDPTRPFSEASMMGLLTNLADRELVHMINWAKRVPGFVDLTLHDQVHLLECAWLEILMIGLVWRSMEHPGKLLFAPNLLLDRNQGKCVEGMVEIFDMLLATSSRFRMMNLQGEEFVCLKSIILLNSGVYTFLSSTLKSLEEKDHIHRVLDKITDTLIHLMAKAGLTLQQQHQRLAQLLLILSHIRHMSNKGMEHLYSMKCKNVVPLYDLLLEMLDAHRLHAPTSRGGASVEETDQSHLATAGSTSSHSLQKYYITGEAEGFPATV
Summary of the method: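 Compound effects are measured against 17beta-estradiol stimulation in HEK293 cells with a UAS-controlled beta-lactamase reporter for ER-alpha. Exposure lasts 18 hr at 37C; LiveBLAzer B/G FRET substrate follows for 2 hr at room temperature.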

[10] = qHTS assay to identify small molecule antagonists of the estrogen receptor alpha (ER-alpha) signaling pathway - cell viability counter screen (AID 743074; calls by dose curve;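 further: HEK293 cells carrying ER-alpha-UAS-bla reporter stimulated with 17beta-estradiol; nearly all actives have a fitted effect of over 45% in size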)
[11] = target: Estrogen receptor (Homo sapiens) (UniProt P03372); experiment: qHTS assay to identify small molecule agonists of the estrogen receptor alpha (ER-alpha) signaling pathway (AID 743075; calls by dose curve)
[12] = target: Estrogen receptor (Homo sapiens) (UniProt P03372); experiment: qHTS assay to identify small molecule agonists of the estrogen receptor alpha (ER-alpha) signaling pathway using the BG1 cell line (AID 743079); further: nearly all actives have a fitted effect of over 20% in size; further: potency means the concentration at half of the fitted maximal effect
[13] = qHTS assay to identify small molecule antagonists of the estrogen receptor alpha (ER-alpha) signaling pathway using the BG1 cell line (AID 743080; calls by dose curve;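 further: BG1 cells stimulated with 17beta-estradiol alongside compound; series mostly up to about 70 µM; nearly all actives have a fitted effect of over 25% in size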)
Summary of the method: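 BG1Luc4E2, endogenous ER-alpha, 4xERE-luc; 5 d charcoal-stripped FBS, phenol red free; 24 h plating; cpd + 17beta-estradiol 21.5 h, 37 C/5% CO2; CellTiter-Fluor viability 30 min, then ONE-Glo luciferase 30 min RT.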

[14] = qHTS assay to identify small molecule antagonists of the estrogen receptor alpha (ER-alpha) signaling pathway using the BG1 cell line - cell viability counter screen (AID 743081);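 further: compound given together with 17beta-estradiol as the ER stimulus; series mostly up to about 70 µM; nearly all actives have a fitted effect of over 45% in size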
Aromatase (Homo sapiens) = Aromatase (Homo sapiens) (UniProt P11511); experiment: qHTS assay to identify aromatase inhibitors (AID 743083); further: series mostly up to about 70 µM; nearly all actives have a fitted effect of over 55% in size
Aromatase (Homo sapiens), sequence (P11511 whole entry, looked up): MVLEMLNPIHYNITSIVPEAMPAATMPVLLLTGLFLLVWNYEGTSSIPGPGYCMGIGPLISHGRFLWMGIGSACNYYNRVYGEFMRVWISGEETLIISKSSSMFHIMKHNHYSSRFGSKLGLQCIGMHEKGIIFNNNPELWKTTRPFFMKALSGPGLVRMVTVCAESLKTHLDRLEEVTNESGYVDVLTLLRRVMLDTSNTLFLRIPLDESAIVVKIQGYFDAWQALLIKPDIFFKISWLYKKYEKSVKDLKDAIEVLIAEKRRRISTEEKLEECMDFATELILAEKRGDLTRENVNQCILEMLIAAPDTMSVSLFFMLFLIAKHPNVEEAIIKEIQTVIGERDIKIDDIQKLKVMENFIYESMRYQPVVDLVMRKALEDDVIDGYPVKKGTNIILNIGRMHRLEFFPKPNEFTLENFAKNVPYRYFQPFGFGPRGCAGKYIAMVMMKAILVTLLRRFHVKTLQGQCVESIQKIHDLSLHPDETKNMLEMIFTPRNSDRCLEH

[15] = qHTS assay for identifying genotoxic compounds that show differential cytotoxicity against isogenic chicken DT40 cell lines with known DNA damage response pathways - Rad54/Ku70 mutant cell line (AID 743015); further: nearly all actives have a fitted effect of over 60% in size
[16] = target: Androgen receptor (Homo sapiens) (UniProt P10275); experiment: qHTS assay to identify small molecule agonists of the androgen receptor (AR) signaling pathway (AID 743036; active means well fitted activation curve with a large enough effect in the signal ratio in the repeat runs, with a control signal flat, not every such curve was filed as active; the % refers to the signal ratio)
Androgen receptor (Homo sapiens), sequence (P10275 whole entry, looked up): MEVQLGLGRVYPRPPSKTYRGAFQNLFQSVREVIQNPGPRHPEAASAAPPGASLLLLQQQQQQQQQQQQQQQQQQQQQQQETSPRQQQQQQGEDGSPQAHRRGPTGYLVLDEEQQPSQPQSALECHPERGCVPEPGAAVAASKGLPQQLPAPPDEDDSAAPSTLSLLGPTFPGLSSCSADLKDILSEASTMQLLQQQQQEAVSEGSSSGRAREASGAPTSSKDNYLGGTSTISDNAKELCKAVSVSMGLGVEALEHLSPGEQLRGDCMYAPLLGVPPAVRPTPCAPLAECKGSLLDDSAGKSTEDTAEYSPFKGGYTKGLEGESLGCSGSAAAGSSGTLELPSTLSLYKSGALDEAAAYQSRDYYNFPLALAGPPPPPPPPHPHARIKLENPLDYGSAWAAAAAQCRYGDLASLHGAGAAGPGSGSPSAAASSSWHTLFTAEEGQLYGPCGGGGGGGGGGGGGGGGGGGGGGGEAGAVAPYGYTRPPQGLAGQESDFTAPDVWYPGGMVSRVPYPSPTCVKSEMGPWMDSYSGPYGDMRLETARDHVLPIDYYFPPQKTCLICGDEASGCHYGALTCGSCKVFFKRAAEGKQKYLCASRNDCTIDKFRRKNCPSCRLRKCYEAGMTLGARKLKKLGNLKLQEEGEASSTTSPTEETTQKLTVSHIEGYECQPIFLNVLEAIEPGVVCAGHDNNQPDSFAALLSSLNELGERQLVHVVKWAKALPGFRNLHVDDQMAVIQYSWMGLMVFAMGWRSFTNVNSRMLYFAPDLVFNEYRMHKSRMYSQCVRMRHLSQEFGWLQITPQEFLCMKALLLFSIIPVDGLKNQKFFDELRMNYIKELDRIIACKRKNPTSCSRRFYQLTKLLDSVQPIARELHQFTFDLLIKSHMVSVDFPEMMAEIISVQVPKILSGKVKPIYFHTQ
Summary of the method: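 Cell-based FRET reporter assay: HEK293 line with a UAS-beta-lactamase construct, compounds added in DMSO, 16 h exposure at 37C, then 2 h substrate step at room temperature and fluorescence intensity read.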

[17] = target: Androgen receptor (Homo sapiens) (UniProt P10275); experiment: qHTS assay to identify small molecule agonists of the androgen receptor (AR) signaling pathway using the MDA cell line (AID 743040; further: nearly all actives have a fitted effect of over 20% in size)
Summary of the method: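 After a 5 h incubation at 37C and 0% CO2, MDA-kb2 reporter cells were dosed with compounds in DMSO and kept 16 h under the same conditions. Luciferase activity was then read as luminescence with ONE-Glo.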

[18] = target: Androgen receptor (Homo sapiens) (UniProt P10275); experiment: qHTS assay to identify small molecule antagonists of the androgen receptor (AR) signaling pathway using the MDA cell line (AID 743042; further: nearly all actives have a fitted effect of over 55% in size)
Summary of the method: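 Antagonist mode: compounds plus R1881 agonist added to MDA-kb2 AR-luc cells, incubated 16 h at 37C. Luciferase reporter luminescence quantified, with multiplexed CellTiter-Fluor readout for cell viability.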

[19] = target: Androgen receptor (Homo sapiens) (UniProt P10275); experiment: qHTS assay to identify small molecule antagonists of the androgen receptor (AR) signaling pathway (AID 743035; active means well fitted inhibition curve with a large enough effect in the signal ratio in the repeat runs, not every such curve was filed as active; the % refers to the signal ratio)
Summary of the method: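 Using qHTS, AR-UAS-bla GripTite HEK293 cells received compound, then R1881, and were cultured 16 h at 37C/5% CO2 before a 2 h room-temperature LiveBLAzer B/G FRET substrate step and fluorescence measurement.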

SMILES | outcome [1] | Potency [2] | Potency [3] | outcome [4] | Potency [5] | Potency [6] | Potency [7] | outcome [8] | Potency [9] | Potency [10] | Potency [11] | Potency [12] | Potency [13] | outcome [14] | outcome (Aromatase (Homo sapiens)) | Potency [15] | outcome [16] | Potency [17] | outcome [18] | Potency [19]
O=C(O)CNC(=O)c1ccc(CO)o1 | inactive | inactive | inactive | inactive | inactive | inactive | inactive | inactive | inactive | inactive | inactive | inactive | inactive | inactive | inactive | – | – | – | – | –
c1ccc(Cc2ccccc2)cc1 | inactive | inactive | inactive | – | inactive | inactive | inactive | inactive | inactive | inactive | inactive | inactive | inactive | inactive | inactive | inactive | – | – | – | –
C[N+](C)(C)CCCCCCCCCC[N+](C)(C)C | inactive | inactive | inactive | inactive | inactive | – | – | – | inactive | inactive | inactive | inactive | – | inactive | – | inactive | – | – | – | –
CO[C@@]1(NC(=O)CSC[C@@H](N)C(=O)O)C(=O)N2C(C(=O)O)=C(CSc3nnnn3C)CS[C@@H]21 | inactive | inactive | inactive | inactive | inactive | inactive | inactive | inactive | inactive | inactive | inactive | inactive | inactive | – | inactive | – | inactive | inactive | inactive | –
CN(C)C(=O)Oc1ccc[n+](C)c1 | inactive | inactive | inactive | inactive | inactive | – | – | – | inactive | inactive | inactive | 26.6 µM (active) | – | inactive | inactive | inactive | – | – | – | –
C[C@@H]1CCC[C@H](C)N1 | inactive | inactive | inactive | inactive | inactive | – | inactive | inactive | – | – | – | – | – | inactive | inactive | inactive | – | – | – | –
CCN1CCOCC1 | inactive | inactive | inactive | inactive | inactive | inactive | inactive | inactive | – | inactive | – | – | – | inactive | inactive | – | – | – | – | –
Cc1ccc(C(=O)c2ccc(CC(=O)O)n2C)cc1 | inactive | inactive | inactive | – | inactive | inactive | – | inactive | – | inactive | inactive | inactive | inactive | inactive | inactive | inactive | – | inactive | inactive | –
CO[C@@]1(NC(=O)C(C(=O)O)c2ccc(O)cc2)C(=O)N2C(C(=O)O)=C(CSc3nnnn3C)CO[C@@H]21 (some centres not stated) | inactive | inactive | inactive | inactive | inactive | inactive | – | – | inactive | inactive | inactive | inactive | – | – | inactive | inactive | – | – | – | –
CC(COc1ccccc1)NN (configuration not stated) | inactive | inactive | inactive | inactive | inactive | – | – | – | inactive | inactive | inactive | inactive | inactive | inactive | inactive | inactive | – | – | – | –
Nc1ccccn1 | inactive | inactive | inactive | inactive | – | inactive | inactive | inactive | – | inactive | – | – | – | inactive | inactive | inactive | – | – | – | –
NCCCC[C@H](N[C@@H](CCc1ccccc1)C(=O)O)C(=O)N1CCC[C@H]1C(=O)O | inactive | inactive | inactive | inactive | inactive | – | – | – | – | inactive | – | – | – | inactive | inactive | inactive | – | – | – | –
CCCCS(=O)(=O)N[C@@H](Cc1ccc(OCCCCC2CCNCC2)cc1)C(=O)O | inactive | inactive | inactive | inactive | inactive | inactive | – | inactive | inactive | – | inactive | inactive | inactive | inactive | inactive | – | – | inactive | inactive | inactive
